From PMC4552634, “A New Set of Chemical Starting Points with Plasmodium falciparum Transmission-Blocking Potential for Antimalarial Drug Discovery” (PLoS ONE, 2015)
The campaign covered roughly 13,000 compounds. About 3,200 (25%) showed an effect of 50% or more. This is one part of the list.

Tested on: P. falciparum stage V gametocytes
Design: BacTiter-Glo ATP luminescence viability of purified stage V gametocytes in 384-well plates, per cent inhibition versus DMSO
Conditions: 48 h, 5 µM; inhibitor

Going from OC[C@H]1CCCN1CC#Cc1cc2c(Nc3ccc(OCc4cccc(F)c4)c(Cl)c3)ncnc2s1 [TCMDC-138787] to O=C(Nc1cccc(C(F)(F)F)c1)NC1CCN(c2ccnc3cc(Cl)ccc23)C1 (stereo not drawn) [TCMDC-133406], the “% Inhibition” value falls from -22.43% to -28.21%.

Compared with Cc1ccn2c(C(=O)N3CCN(c4cccc5c4nc(-c4ccoc4)n5Cc4ccccn4)CC3)c(C)nc2c1 [TCMDC-134556], COc1ccc(-c2cccc(NC(=O)c3ccccc3)c2)cc1CN1CCCN(C)CC1 [TCMDC-132627] is higher in “% Inhibition” value: -25.5% for the first, 80.03% for the second.

Compared with CCCC(=O)Nc1ccc(Nc2nc(C)cc(N3CCCC3)n2)cc1 [TCMDC-124718], CN1CCCCC1CCc1cc(C(=O)Nc2ccc(-c3ccc(O)cc3)cc2)ccc1O (stereo not drawn) [TCMDC-132103] is lower in “% Inhibition” value: -11.42% for the first, -69.36% for the second.

Going from COc1ccc(Nc2ncc3c(-c4cccc(NC(=O)Cc5ccncc5)c4)c[nH]c3n2)cc1OC [TCMDC-135286] to COc1ccc(Nc2ncc3c(-c4cccc(NC(=O)Cc5ccc(O)cc5)c4)c[nH]c3n2)cc1OC [TCMDC-135248], the “% Inhibition” value falls from -39.63% to -43.02%.

Going from COc1ccc(Nc2ncc3c(-c4cccc(NC(=O)CC(C)C)c4)c[nH]c3n2)cc1OC [TCMDC-135246] to COc1ccc(-c2cnn3ccc(Nc4cc(OC)c(OC)c(OC)c4)nc23)cc1OC [TCMDC-134383], the “% Inhibition” value rises from 51.08% to 101%.

Compared with Cc1cccc2nc(-c3ccc(-c4cccc(CN5CCN(CCN6CCOCC6)CC5)c4)s3)[nH]c12.O=C(O)C(F)(F)F [TCMDC-133925], Cc1cccc2nc(-c3ccc(-c4cccc(CN5CCC(CCN6CCCCC6)CC5)c4)s3)[nH]c12.O=C(O)C(F)(F)F [TCMDC-133923] is higher in “% Inhibition” value: 7.217% for the first, 107.3% for the second.

Compared with NC1CCCN(Cc2cccc(-c3ccc(-c4nc5ccccc5[nH]4)s3)c2)C1.O=C(O)C(F)(F)F (stereo not drawn) [TCMDC-133870], Cc1cccc2nc(-c3ccc(-c4cccc(CN5CCCC(N)C5)c4)s3)[nH]c12.O=C(O)C(F)(F)F (stereo not drawn) [TCMDC-133874] is higher in “% Inhibition” value: 15.45% for the first, 63.62% for the second.

Compared with Cc1cccc2nc(-c3ccc(-c4cccc(CN5CCCC(O)C5)c4)s3)[nH]c12.O=C(O)C(F)(F)F (stereo not drawn) [TCMDC-133834], Cc1cccc2nc(-c3ccc(-c4cccc(CN5CCC(N)C5)c4)s3)[nH]c12.O=C(O)C(F)(F)F (stereo not drawn) [TCMDC-133873] is higher in “% Inhibition” value: -3.04% for the first, 89.08% for the second.

Compared with Cc1cccc2nc(-c3ccc(-c4cccc(CN5CCCCC5)c4)s3)[nH]c12.O=C(O)C(F)(F)F [TCMDC-133911], Cc1cccc2nc(-c3ccc(-c4cccc(CN5CCC(C(N)=O)CC5)c4)s3)[nH]c12.O=C(O)C(F)(F)F [TCMDC-132690] is higher in “% Inhibition” value: -13.55% for the first, -2.69% for the second.

Going from Cc1cccc2nc(-c3ccc(-c4cccc(CN5CCC(CO)CC5)c4)s3)[nH]c12.O=C(O)C(F)(F)F [TCMDC-133122] to CNCCNCc1cccc(-c2cccc(-c3nc4ccc(F)cc4[nH]3)c2)c1 [TCMDC-132840], the “% Inhibition” value rises from 24.91% to 70.05%.

Going from COc1ccc(-c2cncc(-c3ccc(OC)c(OC)c3)n2)cc1OC [TCMDC-138247] to COc1cc(Nc2nccn3c(-c4ccsc4)cnc23)cc(OC)c1OC [TCMDC-134382], the “% Inhibition” value rises from 25.57% to 37.58%.

Compared with O=C(CSc1nccn1C1CCCCC1)Nc1cc(C(F)(F)F)ccc1Cl [TCMDC-124949], Cc1ccc(CCC(C)NCC(O)c2cccc(C(F)(F)F)c2)cc1 (stereo not drawn) [TCMDC-131446] is lower in “% Inhibition” value: 15.12% for the first, 13.09% for the second.

Going from Cc1c(CNCCCNc2nc3ccncc3[nH]2)sc(Br)c1Br [TCMDC-140512] to COc1cccc2[nH]c(NCCCNCc3cc(Br)cc(Br)c3)nc12 [TCMDC-139984], the “% Inhibition” value falls from 32.17% to 1.75%.

Compared with CCNc1cc(C(=O)N[C@@H](Cc2ccccc2)[C@H](O)CNC(C)C)cc(N2CC(c3ccccc3)CCS2(=O)=O)c1 (stereo partly drawn) [TCMDC-134660], CCCC(CNCc1ccccc1)CNc1cc(=O)c2ccccc2[nH]1 (stereo not drawn) [TCMDC-139434] is higher in “% Inhibition” value: 43.25% for the first, 43.59% for the second.

Compared with O=S(=O)(NC1CCN(c2ccnc3cc(Cl)ccc23)C1)c1cccs1 (stereo not drawn) [TCMDC-133398], COc1ccc(-c2ccc(NC(=O)c3cccs3)cc2)cc1CN1CCCN(C)CC1 [TCMDC-132509] is lower in “% Inhibition” value: 1.762% for the first, -9.366% for the second.

First: CS(=O)(=O)NCCCNCc1cccc(-c2cccc(-c3nc4ccc(F)cc4[nH]3)c2)c1 [TCMDC-133075]
Second: CNCCNCc1ccc(-c2cccc(-c3nc4ccc(F)cc4[nH]3)c2)cc1 [TCMDC-132836]
The “% Inhibition” value of the first is lower: -24.93% for the first, 79.45% for the second.

Going from CN(C)CCNCc1ccc(-c2ccc(-c3nc4ccc(F)cc4[nH]3)cc2)cc1 [TCMDC-132681] to CNCCNCc1ccc(-c2ccc(-c3nc4ccc(F)cc4[nH]3)cc2)cc1 [TCMDC-132832], the “% Inhibition” value rises from 40.34% to 83.07%.

First: Fc1ccc2nc(-c3cccc(-c4ccc(CNCCc5ccncc5)cc4)c3)[nH]c2c1 [TCMDC-132854]
Second: Fc1ccc2nc(-c3cccc(-c4cccc(CNCCc5ccncc5)c4)c3)[nH]c2c1 [TCMDC-132857]
The “% Inhibition” value of the first is higher: 81.48% for the first, -45.49% for the second.

Compared with COc1ccc(CNCc2cccc(-c3cccc(-c4nc5ccc(F)cc5[nH]4)c3)c2)cc1 [TCMDC-132717], COc1ccc(CNCc2ccc(-c3cccc(-c4nc5ccc(F)cc5[nH]4)c3)cc2)cc1 [TCMDC-132721] is higher in “% Inhibition” value: -45.78% for the first, -29.84% for the second.

Compared with Nc1cccc(CNCc2ccc(-c3cccc(-c4nc5ccc(F)cc5[nH]4)c3)cc2)c1 [TCMDC-132937], Fc1ccc2nc(-c3cccc(-c4ccc(CNCc5ccccc5)cc4)c3)[nH]c2c1 [TCMDC-132702] is lower in “% Inhibition” value: -46.54% for the first, -56.98% for the second.

Compared with CNc1ccc(CNCc2ccc(-c3ccc(-c4nc5ccc(F)cc5[nH]4)cc3)cc2)cc1 [TCMDC-132980], Nc1ccc(-c2nc3ccc(Cc4ccc5nc(-c6ccc(N)cc6)[nH]c5c4)cc3[nH]2)cc1 [TCMDC-123486] is higher in “% Inhibition” value: -78.33% for the first, 52.65% for the second.

First: COc1nc2c(CCN3CC[C@H](NCc4ccc5c(c4)NC(=O)CO5)[C@H](O)C3)c(Cl)cnc2cc1F [TCMDC-135805]
Second: O=C(/C=C/c1ccc(Cl)c(Cl)c1)NCCCCCCN1CCN(C(=O)Nc2ccc(F)c(Cl)c2)CC1 [TCMDC-135833]
The “% Inhibition” value of the first is higher: -8.55% for the first, -83.03% for the second.

Compared with CC(C)CC(=O)N1CCNC[C@@H]1C(=O)NC1CC1 [TCMDC-141241], COc1ccc(-c2ccc(NC(=O)c3ccc(F)cc3)cc2)cc1CN1CCCN(C)CC1 [TCMDC-132514] is lower in “% Inhibition” value: 28.73% for the first, 15.06% for the second.

Compared with CC1(C)CCC(=Cc2ccc(Cl)cc2)CC1(O)Cn1ccnc1 (stereo not drawn) [TCMDC-125222], COc1ccc(-c2ccc(NC(=O)c3ccccc3)cc2)cc1CN1CCCN(C)CC1 [TCMDC-132535] is higher in “% Inhibition” value: 20.04% for the first, 93.82% for the second.

First: Nc1ncc(Cc2cc(Cl)c(N)c3ncccc23)c(N)n1 [TCMDC-137889]
Second: COC(=O)CCCCCOc1cc(Cc2cnc(N)nc2N)cc(OC)c1OC [TCMDC-137678]
The “% Inhibition” value of the first is higher: 44.6% for the first, -5.017% for the second.

First: Nc1ccc(-c2nc3ccc(Oc4ccc5nc(-c6ccc(N)cc6)[nH]c5c4)cc3[nH]2)cc1 [TCMDC-125791]
Second: Cc1nc2ccc(-c3nc4ccc(N)cc4[nH]3)cc2[nH]1 [TCMDC-123723]
The “% Inhibition” value of the first is higher: -25% for the first, -56.67% for the second.

Compared with COc1ccccc1N1CCN(CCCCNC(=O)c2ccc(NC(=O)c3cc(Cl)cc(Cl)c3)cc2)CC1 [TCMDC-138236], COc1ccc(-c2ccc(NC(=O)c3ccc(C#N)cc3)cc2)cc1CN1CCCN(C)CC1 [TCMDC-132517] is higher in “% Inhibition” value: 3.866% for the first, 41.17% for the second.

Compared with COc1ccc(-c2cccc(NC(=O)c3ccc(C#N)cc3)c2)cc1CN1CCCN(C)CC1 [TCMDC-132609], COc1ccc(-c2cccc(NC(=O)c3ccc(C#N)cc3)c2)cc1CN1CCN(C)CC1 [TCMDC-132612] is higher in “% Inhibition” value: -22.05% for the first, -15.47% for the second.

Going from COc1ccc(-c2cccc(NC(=O)c3cccs3)c2)cc1CN1CCCN(C)CC1 [TCMDC-132600] to O=[N+]([O-])c1cccc(Nc2cncc(-c3ccc(CO)cc3)c2)c1 [TCMDC-136670], the “% Inhibition” value falls from 87.2% to 46.28%.

Compared with COc1ccc(Cc2c(Cl)nc3nc(N)nc(N)c3c2C)cc1 [TCMDC-138055], Oc1ccc(CCCNc2nc(NCc3cccc4ccccc34)nc(N3CCNCC3)n2)cc1 [TCMDC-133394] is lower in “% Inhibition” value: 17.08% for the first, 8.629% for the second.

Compared with Oc1ccc(CCCNc2nc(NCc3cccc4ccccc34)nc(N3CCCNCC3)n2)cc1 [TCMDC-133445], Oc1ccc(CCCNc2nc(NCc3ccccc3-c3ccccc3)nc(N3CCNCC3)n2)cc1 [TCMDC-133391] is higher in “% Inhibition” value: -39.91% for the first, 23.94% for the second.

Going from Oc1ccc(CCNc2nc(NCc3ccccc3-c3ccc(C(F)(F)F)cc3)nc(NC3CCNCC3)n2)cc1 [TCMDC-133387] to Oc1ccc(CCCNc2nc(NCc3ccccc3-c3ccccc3)nc(NC3CCNCC3)n2)cc1 [TCMDC-133389], the “% Inhibition” value rises from 26.8% to 58.76%.

Compared with Oc1ccc(CCCNc2nc(NCc3cccc4ccccc34)nc(NC3CCNCC3)n2)cc1 [TCMDC-133392], COc1cc(NCCCNCc2cn(Cc3cc(Br)cc(Br)c3)c3ccccc23)nc2ccccc12 [TCMDC-140677] is higher in “% Inhibition” value: 57.4% for the first, 108.1% for the second.

Compared with CCCC(CNCc1cccc(C)c1)CNc1cc(=O)c2ccccc2[nH]1 (stereo not drawn) [TCMDC-139435], CC(CNCc1cn(Cc2cc(Br)cc(Br)c2)c2ccccc12)CNc1cc(=O)c2ccccc2[nH]1 (stereo not drawn) [TCMDC-140681] is higher in “% Inhibition” value: 10.27% for the first, 91.88% for the second.

Compared with O=c1cc(NCC2(CNCc3cn(Cc4ccccc4)c4ccccc34)CCCCC2)[nH]c2ccccc12 [TCMDC-140540], COc1cc(NCC2(CNCc3cn(Cc4ccccc4)c4ccccc34)CCCCC2)nc2ccccc12.Cl [TCMDC-140539] is higher in “% Inhibition” value: -59.9% for the first, 107.8% for the second.

Compared with COc1cc(C(F)(F)F)cc2[nH]c(CNCCCNc3nc4ccccc4[nH]3)cc12 [TCMDC-140013], COc1cc(NCC(C)CNCc2cn(Cc3ccccc3)c3ccccc23)nc2ccccc12 (stereo not drawn) [TCMDC-140496] is higher in “% Inhibition” value: 19.83% for the first, 91.67% for the second.
